{
  "source": "PubChem BioAssay (Tox21)",
  "note": "Records with an inconclusive call do not appear. Where a call stands in place of a potency, no number is given. Values without a mark were called inactive. Calls of active or inactive are those of the source. Calls follow the shape of the dose curve; as a rule, active = well fitted cell-killing curve with a large enough effect in the repeat runs; inconclusive = weak or mixed curves, or effect the other way; inactive = flat fitted curve, though single readings scatter. Potency is read from the fitted curve at half-maximal effect.",
  "data": [
    {"test": "cAMP Responsive Elements (CRE) small molecule antagonists, cell-based qHTS assay: qHTS cell viability counter screen (AID 2060913); also: nearly all actives have a fitted effect of over 40% in size", "settings": "CRE-bla HEK293T viability, CellTiter-Glo luminescence, 5 h; series mostly up to 92.4 µM", "outline": "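Cytotoxicity counter screen multiplexed with the CRE-bla antagonist read: HEK293T cells in DMEM with dialyzed FBS and 25 mM HEPES were treated 3 hrs under 0.25 uM final NKH477, then viability measured by CellTiter-Glo luminescence.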", "values": [
      {"smiles": "Cc1ccc(Cl)c(Nc2ccccc2C(=O)O)c1Cl", "Potency": "inactive"},
      {"smiles": "COc1ccc(N=Nc2cc(C)c(N=Nc3ccc(S(=O)(=O)O)cc3)cc2OC)cc1", "Potency": "inactive"},
      {"smiles": "O=[N+]([O-])c1ccccc1CCO", "Potency": "inactive"},
      {"smiles": "O=C(O)C(Cc1cc(I)c(O)c(I)c1)c1ccccc1", "note": "(stereo not given)", "Potency": "inactive"},
      {"smiles": "CCCCCCCCCCCCCOC(=O)CCSCCC(=O)OCCCCCCCCCCCCC", "viability change, negative = cytotoxic": "3.07% [at 18.9 µM]"},
      {"smiles": "c1ccc(-c2ccccn2)nc1", "Potency": "inactive"},
      {"smiles": "C1=CCC2CC=CC2C1", "note": "(stereo not given)", "Potency": "inactive"},
      {"smiles": "CN1N=C(C(N)=O)CCC1=O", "Potency": "inactive"},
      {"smiles": "O=C(Nc1ncc([N+](=O)[O-])s1)c1cccs1", "Potency": "21.1 µM (active)"},
      {"smiles": "NC(=O)c1cc[n+](CC2=C(C(=O)[O-])N3C(=O)[C@@H](NC(=O)Cc4cccs4)[C@H]3SC2)cc1", "Potency": "inactive"},
      {"smiles": "CC(C)(c1ccccc1)c1ccccc1", "Potency": "inactive"},
      {"smiles": "CCN1CCCC1CNC(=O)c1cc(S(=O)(=O)CC)c(N)cc1OC", "note": "(stereo not given)", "Potency": "inactive"},
      {"smiles": "Nc1ccccc1[N+](=O)[O-]", "Potency": "inactive"},
      {"smiles": "CCOC(=O)CC1(C)OCC(C)O1", "note": "(stereo not given)", "Potency": "inactive"},
      {"smiles": "CC(=O)OC/C=C(\\C)CC/C=C(\\C)CCC=C(C)C", "Potency": "inactive"},
      {"smiles": "S=P(N1CC1)(N1CC1)N1CC1", "Potency": "inactive"},
      {"smiles": "CC(C)(C)NCC(O)COc1cccc2c1C[C@H](O)[C@H](O)C2", "note": "(stereo not given in full)", "Potency": "inactive"},
      {"smiles": "Cc1ccsc1C(=CCCN1CCC[C@@H](C(=O)O)C1)c1sccc1C", "Potency": "inactive"},
      {"smiles": "c1ccc(Nc2ccccc2)cc1", "Potency": "inactive"},
      {"smiles": "CC(O)COc1ccccc1", "note": "(stereo not given)", "Potency": "inactive"},
      {"smiles": "CC(S)C(=O)NCC(=O)O", "note": "(stereo not given)", "Potency": "inactive"},
      {"smiles": "NC(CO)C(=O)NNCc1ccc(O)c(O)c1O", "note": "(stereo not given)", "Potency": "inactive"},
      {"smiles": "CCCCN(CCO)CCCC", "Potency": "inactive"},
      {"smiles": "CCc1cccc2c3c([nH]c12)C(CC)(CC(=O)O)OCC3", "note": "(stereo not given)", "Potency": "inactive"},
      {"smiles": "Nc1cc(Cl)c(N)c(Cl)c1", "Potency": "inactive"},
      {"smiles": "C1=Cc2ccccc2C1", "Potency": "inactive"},
      {"smiles": "O=C(Cl)c1ccc(Cl)cc1Cl", "Potency": "inactive"},
      {"smiles": "C=CC(=O)OCCC(=O)O", "Potency": "inactive"},
      {"smiles": "OC[C@H]1O[C@@H]2O[C@H]3[C@H](O)[C@@H](O)[C@@H](O[C@H]4[C@H](O)[C@@H](O)[C@@H](O[C@H]5[C@H](O)[C@@H](O)[C@@H](O[C@H]6[C@H](O)[C@@H](O)[C@@H](O[C@H]7[C@H](O)[C@@H](O)[C@@H](O[C@H]8[C@H](O)[C@@H](O)[C@@H](O[C@H]9[C@H](O)[C@@H](O)[C@@H](O[C@H]1[C@H](O)[C@H]2O)O[C@@H]9CO)O[C@@H]8CO)O[C@@H]7CO)O[C@@H]6CO)O[C@@H]5CO)O[C@@H]4CO)O[C@@H]3CO", "Potency": "inactive"},
      {"smiles": "CC(C)SCc1ccco1", "Potency": "inactive"},
      {"smiles": "CCCCCCCCCCC1CO1", "note": "(stereo not given)", "Potency": "inactive"},
      {"smiles": "Oc1cc(Cl)cc(Cl)c1Cl", "Potency": "55.8 µM (active)"},
      {"smiles": "CCCN(CCC)S(=O)(=O)c1ccc(C(=O)O)cc1", "Potency": "inactive"},
      {"smiles": "C=CCc1ccccc1OCC(O)CNC(C)C", "note": "(stereo not given)", "Potency": "inactive"},
      {"smiles": "CC(CCC(=O)O)C(=O)O", "note": "(stereo not given)", "Potency": "inactive"},
      {"smiles": "COc1ccc(C2C(=O)c3ccccc3C2=O)cc1", "Potency": "inactive"},
      {"smiles": "CC(C)c1ccc(C(=O)N=C(N)N)cc1S(C)(=O)=O", "Potency": "inactive"},
      {"smiles": "C[C@]12C=CC(=O)C=C1CC[C@H]1[C@@H]3C[C@@H](O)[C@](O)(C(=O)CO)[C@@]3(C)C[C@H](O)[C@@]12F", "Potency": "inactive"},
      {"smiles": "C1CCC2=NCCCN2CC1", "Potency": "inactive"},
      {"smiles": "OCCN1CCOCC1", "Potency": "inactive"}
    ]}
  ]
}
